Screening results as filed in PubChem.
Shown is part of a subset that was picked to be rich in hits.
Pf Dd2 growth – inhibitors of Plasmodium falciparum Dd2 growth | P. falciparum Dd2 growth, SYBR Green, 72 h | Potency, µM (titrated, usually from 28.9 µM), for the others: at the highest dose activity, negative = inhibition, most hits filed as inhibitors | actives 4.3% (n = 120,000) | AID 1347417; active = well fitted inhibition curve with a large enough effect;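 note: plate controls were DMSO vehicle for no effect and reference drug for full effect; nearly all actives have a fitted effect of over 65% in size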
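Readout: SYBR Green fluorescence, 485 nm excitation, 535 nm emission, after ~16 h lysis at 37C. Before that, Dd2-infected red cells (2.5% hematocrit) grew 72 h with compound, 29 uM top final concentration.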
* hit, by the source's call; [ ] = remark or other dose. Potency is the fitted concentration of half-maximal effect.

CCn1ccnc1CN1CCCC(C(=O)Nc2ccccc2-c2ccc(OC)cc2)C1 (stereo not drawn) was read as Pf Dd2 growth inactive.
For CCCn1c(C)cnc1C1CCN(S(=O)(=O)c2cn(C)cn2)C1 (stereo not drawn) the results were Pf Dd2 growth 12%.
Cc1cccc(C(=O)N2CCN(C3CCN(C)C3=O)CC2)c1 (stereo not drawn) was read as Pf Dd2 growth 1%.
For Cc1ccc(CN2CCCCCNC(=O)[C@@H]3CCC[C@@H]32)s1 the results were Pf Dd2 growth -17%.
Screening CC(C)c1ccc(NC(=O)N[C@H]2CO[C@H]3[C@@H]2OC[C@H]3OC(=O)Nc2cccc(C(F)(F)F)c2)cc1 returned Pf Dd2 growth inactive.
CNC(=O)CCn1ncc2cc(OC3CCc4cccc(-c5ccc(O)c(F)c5)c43)ccc21 (stereo not drawn) was read as Pf Dd2 growth inactive.
Screening Cc1ccc(Cn2c(=O)n(Cc3ccc(C(=O)NC4CCN(Cc5ccccc5)CC4)cc3)c(=O)c3ccccc32)cc1 returned Pf Dd2 growth 7%.
Screening CN1CC(=O)N(C2CCC2)Cc2c(NCCO)ncnc21 returned Pf Dd2 growth -5%[44.1 µM].
For Cc1cccn2c(CC(=O)N3CCC4(CC3)c3nc[nH]c3CCN4C)cnc12 the results were Pf Dd2 growth -11%.
`CC(=O)Nc1ccc([C@H]2OCC(=O)N[C@@H]2CO)cc1` gave Pf Dd2 growth -12%[44.1 µM].
`CCN1c2cc(C(=O)Nc3ccc(C)cc3)ccc2C(=O)N2CCCCC21` (stereo not drawn) gave Pf Dd2 growth inactive.
For Cc1nc2c(c(C)nn2-c2ccccc2)c(C)c1CCC(=O)NCCc1ccccc1 the results were Pf Dd2 growth -23%.
`Cc1cc(C)c(S(=O)(=O)c2nnn3c2nc(NCCCOC(C)C)c2ccccc23)c(C)c1` gave Pf Dd2 growth -20%.
`Cc1ccccc1CN1CCc2nc(C(=O)Nc3ccccc3)oc2CC1` gave Pf Dd2 growth -15%[44.1 µM].
CCN(CC)CCNC(=O)c1cn(CC)c2ccc(S(=O)(=O)N3CCc4ccccc4C3)cc2c1=O was read as Pf Dd2 growth inactive.
`Cc1cc(C[C@@H]2COC[C@@H]2NC(=O)c2cnc(Nc3ccccc3)nc2)on1` gave Pf Dd2 growth -7%.
For Cc1ccc(C2Cn3nnc(C(=O)N4CCC(C(=O)Nc5ccc(Cl)c(C)c5)CC4)c3CO2)cc1 (stereo not drawn) the results were Pf Dd2 growth inactive.
O=C(CCC1CCCN(Cc2cc3c(cc2Cl)OCO3)C1)Nc1ccccc1F (stereo not drawn) was read as Pf Dd2 growth -25%.
O=C(Nc1nc2n(n1)C(c1ccccc1)C=C(c1ccccc1)N2)c1ccc(Cl)c([N+](=O)[O-])c1 (stereo not drawn) was read as Pf Dd2 growth 8.9µM*.
Screening Cc1ccc(C(=O)N2C(C(=O)N3CCCC3)COC23CCN(C(=O)c2ccc(F)cc2)CC3)cc1 (stereo not drawn) returned Pf Dd2 growth -16%.
COc1ccccc1Nc1ncc2c(n1)CN(C(=O)c1ccnn1C)CCN2 was read as Pf Dd2 growth 3%[44.1 µM].
`COc1cccc(C(=O)N2CCC3(CC2)CC(OC)CCO3)c1` (stereo not drawn) gave Pf Dd2 growth -16%.
`Cc1cc(C(=O)N2CC[C@H](NC(=O)c3snnc3C)C[C@H]2C(=O)N[C@@H](Cc2cccs2)C(N)=O)n(C)n1` gave Pf Dd2 growth -14%.
`CCOc1ccc(C(=O)N[C@@H]2CN(S(C)(=O)=O)C[C@H]2CN(C)C)cc1` gave Pf Dd2 growth inactive.
Screening O=C(NCCCN1CCCCCC1)c1ccc(CC2CCN(C(=O)C3CC3)CC2)cc1 returned Pf Dd2 growth inactive.
For O=C(N1CCCC1)N1CCN(c2cc(Cl)ncn2)C(=O)C1 the results were Pf Dd2 growth -6%.
Screening COc1cc(OC)c(NC(=O)c2ccc3nc(C(C)C)oc3c2)cc1Cl returned Pf Dd2 growth -12%.
COc1ccc(C(=O)Nc2ccc([C@@H](O)[C@H]3COCC(=O)N3CC3CCCCC3)cc2)cc1 was read as Pf Dd2 growth inactive.
`CCOC(=O)C1CCN(C(=O)c2cc(-c3ccncc3)cn2Cc2ccccc2C)CC1` gave Pf Dd2 growth 6.3µM*.
For COc1ccc(-c2nnc([C@H]3CCN(Cc4ccc(C(=O)O)cc4)C3)o2)cc1 the results were Pf Dd2 growth inactive.
Screening O=C(NCC1(COc2cccnc2)C[C@@H](O)[C@@H](O)C1)C1CC1 (stereo partly drawn) returned Pf Dd2 growth 7.9µM*.
Screening CCCn1cc(CNC(=O)c2cc3c(s2)CCC(C)C3)cn1 (stereo not drawn) returned Pf Dd2 growth -24%.
`COc1ccc(-c2ccc3c(c2)C(=O)N2CC[C@H](NC(=O)CSC)[C@H]2C(=O)N3)cc1` gave Pf Dd2 growth inactive.
CCN1CCC(N(Cc2ccc(F)cc2)C(=O)Nc2cccc(C(F)(F)F)c2)CC1 was read as Pf Dd2 growth 13µM*.
`CCCC(=O)Nc1nc2c(s1)CC(C(C)(C)C)CC2` (stereo not drawn) gave Pf Dd2 growth 13µM*.
`COc1ccc(Cc2nc3nccc(-c4ccc5c(c4)OCCCO5)n3n2)cc1` gave Pf Dd2 growth -7%.
